Results taken from PubChem BioAssay (EPA / NIEHS).
Records with an inconclusive call do not appear. Active and inactive are the calls of the source. The calls were made as follows: active = hit-call score of the fitted dose curve at least 0.9, where 1 is the maximum; inconclusive = response in the unintended direction; inactive = score below 0.9.

Assay: ATG_XTT_Cytotoxicity: Cytotoxicity Assessment in the Attagene TRANS-FACTORIAL HepG2 Assay (AID 2283584)
Procedure, shortened: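 Transfect HepG2 with GAL4-UAS reporter units, dose compound, incubate 24 h, then measure viable cell number by XTT. Fit concentration response against DMSO baseline.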

| Structure (SMILES) | outcome |
| --- | --- |
| CCCCCCCCC(CO)CCCCCC (stereo not drawn) | inactive |
| C=CCOC(=O)c1ccc(C(=O)OCC=C)c(C(=O)OCC=C)c1 | inactive |
| CC(=O)OCC=C(C)C | inactive |
| CC=C(C)C(C)=O | inactive |
| Cc1c(O)cccc1O | inactive |
| Nc1nc(N)nc(-c2ccccc2)n1 | inactive |
| CC1=CC=C(C(C)C)CC1 | inactive |
| O=C(C=Cc1ccccc1)OCCc1ccccc1 | inactive |
| CCOC(=O)/C=C\C(=O)OCC | inactive |
| Cc1c(Cl)cccc1Cl | inactive |
| CC(C)(C)NC(=O)[C@H]1CC[C@H]2[C@@H]3CC[C@H]4NC(=O)C=C[C@]4(C)[C@H]3CC[C@]12C | inactive |
| COCC(=O)O | inactive |
| CCNc1nc(NC(C)(C)C)nc(OC)n1 | inactive |
| CC(C)(O)Cc1ccccc1 | inactive |
| Cc1c[nH]c(=O)[nH]c1=O | inactive |
| C=CC(=O)OCCCCCCOC(=O)C=C | inactive |
| C=CCCCCCCCCOC(C)=O | inactive |
| [Cl][Sc]([Cl])[Cl] | inactive |
